Test results reported in PubChem BioAssay (Tox21).
Values joined by “and” are separate entries in the source; they are usually repeats but may differ in a detail not shown here. Equal entries are not always repeated. Results filed as inconclusive are left out. Entries that show only a call come without a potency. Active and inactive are the calls of the source. The call rests on the fitted dose curve; in most records, active means well fitted cell-killing curve with a large enough effect in the repeat runs; inconclusive means weak or mixed curves, or effect the other way; inactive means no such curve, though single readings can be large or run the other way.

Assay: qHTS assay for identifying genotoxic compounds that show differential cytotoxicity against isogenic chicken DT40 cell lines with known DNA damage response pathways - wild type cell line (AID 743012); further: nearly all actives have a fitted effect of over 60% in size
Settings: DT40 wild type chicken cells viability, CellTiter-Glo, 40 h; series mostly up to 68.4 µM; activity change, negative = cytotoxicity: at the top concentration
Text: U.S. Tox21 Program National Center for Advancing Translational Sciences [NCATS] NIH Chemical Genomics Center [NCGC] U.S. Environmental Protection Agency [EPA] National Institutes of Environmental Health Sciences [NIEHS] National Toxicology Program [NTP] U.S. Food and Drug Administration [FDA] Tox21 Assay Overview: DNA repair pathways play a critical role in cellular homeostasis by repairing DNA damage induced by endogenous processes and xenobiotics. Isogenic chicken DT40 cell lines deficient in different DNA repair pathways can be used to identify genotoxic compounds and aid in characterizing the nature of the DNA damage induced. Two DNA repair-deficient cell lines with disrupted genes, Rad54/Ku70 or Rev3, were used to screen the Tox21 10K compound library. Possible genotoxicity was based on the presence of a significant increase in cytotoxicity in one or more of the DNA repair-deficient cell lines compared to that observed in the parental DNA repair-proficient cell line. CellTiter Glo viability assay (Promega, Madison, WI) was used to measure cell viability in these cells after compound treatment. This assay includes the data from the wild type cell line.
Tox21 Assay Protocol Summary: 300 DT40 wild type cells in 5 uL/well were dispensed into white, solid-bottom 1536-well plates using a Multidrop Combi (ThermoFisher Scientific, Waltham, MA) dispenser. After the assay plates were incubated at 37 C/5% CO2 for approximately 0.5 hour, 23 nL of compounds dissolved in DMSO, positive controls or DMSO only was transferred into the assay plate by a pintool work station (Kalypsys, San Diego, CA). The assay plates were incubated at 37 C/5% CO2 for 40 hours. After 5 uL per well of CellTiter-Glo reagent was added into each well of the assay plates, the plates were incubated for 30 min at room temperature and the luminescence intensity of the plates was measured using a ViewLux (PerkinElmer, Shelton, CT) plate reader.
Potency means the concentration at half of the fitted maximal effect.

**Q.** For `COc1ccc(CN(CCN(C)C)c2ccccn2)cc1`, which “activity change, negative = cytotoxicity” value is on record?
**A.** 4.75% (inactive)

**Q.** With `CN(C)C(=O)Nc1ccc(Cl)c(Cl)c1` as the compound, how does the “activity change, negative = cytotoxicity” value read?
**A.** 2.94% (inactive)

**Q.** For `Cc1ncc([N+](=O)[O-])n1C`, which Potency is on record?
**A.** inactive

**Q.** Which “activity change, negative = cytotoxicity” value does the source give for `CCCCC1(COC(=O)CCC(=O)O)C(=O)N(c2ccccc2)N(c2ccccc2)C1=O` here?
**A.** -2.49% (inactive)

**Q.** For `O=C(O)CC(O)C(=O)O` (stereo not given), which Potency is on record?
**A.** inactive

**Q.** With `C[C@](N)(Cc1ccc(O)c(O)c1)C(=O)O` as the compound, how does the “activity change, negative = cytotoxicity” value read?
**A.** 0.296% (inactive)

**Q.** With `CCCCCCc1ccc(O)cc1O` as the compound, how does the Potency read?
**A.** 48.6 µM (active)

**Q.** Which Potency does the source give for `CCN(Cc1c(F)cccc1Cl)c1c([N+](=O)[O-])cc(C(F)(F)F)cc1[N+](=O)[O-]` here?
**A.** 30.6 µM (active)

**Q.** For `Cc1c(C(=O)O)c(O)cc2c1C(=O)c1c(O)c([C@@H]3O[C@H](CO)[C@@H](O)[C@H](O)[C@H]3O)c(O)c(O)c1C2=O`, which Potency is on record?
**A.** inactive

**Q.** For `C=C1CC[C@H](O)C/C1=C\C=C1/CCC[C@]2(C)[C@@H]([C@H](C)CCCC(C)C)CC[C@@H]12`, which Potency is on record?
**A.** 11.9 µM (active) and 54 µM (active)

**Q.** With `O=C1c2c(O)cccc2Cc2cccc(O)c21` as the compound, how does the Potency read?
**A.** inactive

**Q.** For `O=C(Nc1ncc([N+](=O)[O-])s1)c1cccs1`, which Potency is on record?
**A.** 23.7 µM (active)

**Q.** With `CN(C)CCOC(C)(c1ccccc1)c1ccccn1` (stereo not given) as the compound, how does the Potency read?
**A.** inactive

**Q.** Which Potency does the source give for `Nc1ccc(S(N)(=O)=O)cc1` here?
**A.** inactive

**Q.** With `CC(O)(P(=O)(O)O)P(=O)(O)O` as the compound, how does the Potency read?
**A.** inactive

**Q.** Which Potency does the source give for `CN[C@H]1CC[C@@H](c2ccc(Cl)c(Cl)c2)c2ccccc21` here?
**A.** 5.96 µM (active)

**Q.** Which Potency does the source give for `O=C1OC2(c3ccccc31)c1cc(Br)c(O)c(Br)c1Oc1c2cc(Br)c(O)c1Br` here?
**A.** inactive

**Q.** For `O=C(O)c1ccccc1`, which Potency is on record?
**A.** inactive

**Q.** Which “activity change, negative = cytotoxicity” value does the source give for `COc1ccc2c(c1)c(CC(=O)O)c(C)n2C(=O)c1ccc(Cl)cc1` here?
**A.** -14.8% (inactive)

**Q.** For `Cn1c(=O)c2c(ncn2C)n(C)c1=O`, which Potency is on record?
**A.** inactive

**Q.** For `Cc1cc(=O)oc2cc(O)ccc12`, which Potency is on record?
**A.** inactive

**Q.** Which Potency does the source give for `O=c1[nH]cc(F)c(=O)[nH]1` here?
**A.** 21.1 µM (active) and 27.9 µM (active)

**Q.** Which Potency does the source give for `CS(=O)(=O)OCCCCOS(C)(=O)=O` here?
**A.** inactive

**Q.** With `Cc1ncc([N+](=O)[O-])n1CCO` as the compound, how does the Potency read?
**A.** inactive

**Q.** Which “activity change, negative = cytotoxicity” value does the source give for `O=CC(=O)c1ccccc1` here?
**A.** -3.17% (inactive)

**Q.** With `COc1ccc2cc(S(=O)(=O)N[C@H](CC(=O)N[C@H](Cc3ccc(CN4[C@H](C)CCC[C@@H]4C)cc3)C(=O)N(C)C(C)C)c3ccc4c(c3)OCO4)ccc2c1` as the compound, how does the Potency read?
**A.** 7.28 µM (active)

**Q.** For `C1CCC(C(CC2CCCCN2)C2CCCCC2)CC1` (stereo not given), which Potency is on record?
**A.** 2.66 µM (active)

**Q.** With `NS(=O)(=O)O` as the compound, how does the Potency read?
**A.** inactive

**Q.** For `C=CCc1ccc(O)c(OC)c1`, which Potency is on record?
**A.** inactive

**Q.** For `NS(=O)(=O)c1cc2c(cc1Cl)NCNS2(=O)=O`, which Potency is on record?
**A.** inactive

**Q.** For `C=C(C)C(=O)OCC(C)O` (stereo not given), which Potency is on record?
**A.** inactive

**Q.** For `CCc1nc(N)nc(N)c1-c1ccc(Cl)cc1`, which Potency is on record?
**A.** 596 nM (active) and 139 nM (active) and 273 nM (active)

**Q.** For `Oc1ccccc1`, which Potency is on record?
**A.** inactive

**Q.** For `CN1CCc2cccc3c2[C@H]1Cc1ccc(O)c(O)c1-3`, which Potency is on record?
**A.** 9.44 µM (active) and 15.5 µM (active) and 12.8 µM (active)

**Q.** For `CNNCc1ccc(C(=O)NC(C)C)cc1`, which Potency is on record?
**A.** inactive

**Q.** For `COc1ccc(C(Cl)=C(c2ccc(OC)cc2)c2ccc(OC)cc2)cc1`, which Potency is on record?
**A.** 23.7 µM (active) and 24.3 µM (active)

**Q.** For `CCOc1ccc(NC(C)=O)cc1`, which Potency is on record?
**A.** inactive

**Q.** For `CC1(C)O[C@@H]2C[C@H]3[C@@H]4CCC5=CC(=O)C=C[C@]5(C)[C@@]4(F)[C@@H](O)C[C@]3(C)[C@]2(C(=O)CO)O1`, which Potency is on record?
**A.** inactive

**Q.** With `CCCCCCCCCCCC[N+](C)(C)Cc1ccccc1` as the compound, how does the Potency read?
**A.** 422 nM (active) and 151 nM (active) and 1.05 µM (active)

**Q.** For `CC(=O)CC(c1ccccc1)c1c(O)c2ccccc2oc1=O` (stereo not given), which Potency is on record?
**A.** inactive
